The values below come from PubChem BioAssay (NCATS).

Results filed as inconclusive are left out. Active and inactive are the calls of the source. Calls follow the shape of the dose curve; as a rule, active = well fitted cell-killing curve with a large enough effect; inconclusive = small, poorly fitted or top-dose-only effect; inactive = no such curve, though single readings can be large or run the other way.
Potency is read from the fitted curve at half-maximal effect.

The nature of this test: qHTS of pediatric cancer cell lines to identify multiple opportunities for drug repurposing: Primary screen for OHS-50 cells (AID 1347103). Also: nearly all actives have a fitted effect of over 40% in size. To be noted: OHS-50 osteosarcoma viability, CellTiter-Glo luminescence, 48 h; series mostly up to 57.3 µM; activity change, negative = cytotoxic: at the top concentration. An excerpt:
Drug repurposing or repositioning has been offered as a strategy for drug development in oncology programs. This approach has special potential for childhood cancers and other rare or orphan diseases, where the expected return on new drug development has been a disincentive to pharmaceuticals.
In this project we exploit the poly-pharmacology of drugs to discover new indications via phenotypic screening of a panel of 19 well-characterized cell lines derived from solid tumors seen in children and adolescents. The goal is to identify approved drugs with previously unrecognized anticancer properties that has the potential to reveal new mechanisms and biological processes involved in carcinogenesis or drug resistance. We employed a titration-based paradigm (quantitative high-throughput screening or qHTS), where all compounds were tested at multiple concentrations for their effect on cell viability. Concentration-response curves (CRCs) were derived directly from the primary screen, and both potency and efficacy values were used to identify compounds with robust bioactivity profiles. We screened the NIH Chemical Genomics Center (NCGC) Pharmaceutical Collection (NPC) and Mechanism Interrogation Plate (MIPE) small molecule collections of approved and investigational compounds against these cell lines; and measured metabolically active cells after 48 hours of compound treatment as a proxy for cell viability.
Assay Submitter: Nathalia J. Martinez, National Center for Advancing Translational Sciences, National Institutes of Health, Rockville, MD, USA; email: natalia.martinez@nih.gov
[1] Shen, M et al. Quantitative high-throughput phenotypic screening of pediatric cancer cell lines identifies multiple opportunities for drug repurposing. Oncotarget 2017 Dec 19;9(4):4758-4772. PMID 29435139.
The cells were obtained from University of North Carolina (UNC), Pediatric Preclinical Testing Program (PPT), and Coriell Institute (CI).
qHTS cell viability assay:
Cells were assayed in growth media at a density of 500-1,000 cells/well. Five microliters of cells were dispensed into 1,536-well, white, solid-bottom, TC-treated plates (Greiner Bio One) using a multidrop dispenser and incubated at 37 degrees C, 5% CO2, under a humidified atmosphere for 5 hours. Twenty-three nanoliters of compounds and controls (neutral control DMSO or positive control bortezomib at final concentration of 2.3 µM) were subsequently transferred by Kalypsys pintool. For primary screens, the MIPE collection was tested at 11-point dilutions (final concentrations range from 0.78 nM to 46 µM) and the NPC collection at 8-point dilutions (final concentrations range from 0.59 nM to 46 µM). Compounds tested in follow-up screens were assayed at 11-point dilutions. Cells were incubated for 48 hours, followed by addition of 3 µL of CellTiter-Glo (Promega). After a 15 min incubation at room temperature, samples were analyzed for luminescence intensity using a ViewLux High-throughput CCD imager equipped with clear filters.
Turning to `CCCC(=O)O[C@]1(C(=O)CCl)[C@@H](C)C[C@H]2[C@@H]3CCC4=CC(=O)C=C[C@]4(C)[C@@]3(F)C(=O)C[C@@]21C`, the Potency was 13.8 µM (active).

Take `COC(=O)CCCCC(CCSS/C(CCO)=C(\C)N(C=O)Cc1cnc(C)nc1N)SC(C)=O` (stereo not given): the “activity change, negative = cytotoxic” value was 15.7% (inactive).

In the case of `COc1ccc2cc(C=O)ccc2c1`, the “activity change, negative = cytotoxic” value is 1% (inactive).

Consider `CC1(C)S[C@@H]2[C@H](NC(=O)C(c3ccccc3)S(=O)(=O)O)C(=O)N2[C@H]1C(=O)O` (stereo not given in full), for which the “activity change, negative = cytotoxic” value was 7.25% (inactive).

For the molecule `CO/N=C(/C(=O)N[C@@H]1C(=O)N2C(C(=O)OCOC(=O)C(C)(C)C)=C(C)CS[C@H]12)c1csc(N)n1`, the “activity change, negative = cytotoxic” value was 14.5% (inactive).

For the molecule `O=C(CCCl)NCCc1ccccc1`, the “activity change, negative = cytotoxic” value is -3.92% (inactive).

For `Nc1nc2ccccc2n1Cc1ccc(F)cc1`, the Potency was 17.4 µM (active).

On to `O=C(C1CCCCC1)N1CC(=O)N2CCCc3ccccc3C2C1` (stereo not given), for which the “activity change, negative = cytotoxic” value was 5.35% (inactive).

As for `CCCCCC[C@@H](CCC)C(=O)O`, the “activity change, negative = cytotoxic” value is -12.8% (inactive).

In the case of `Cc1c(F)cc2c(=O)c(C(=O)O)cn3c2c1CCC3C` (stereo not given), the “activity change, negative = cytotoxic” value is 105% (inactive).

`CC1CCCCN1CCCOC(=O)c1ccc(OC2CCCCC2)cc1` (stereo not given): the Potency was 24.6 µM (active).

For the molecule `CN(C)CCOC1=Cc2ccccc2Sc2ccc(Cl)cc21`, the Potency is 24.6 µM (active).

With `CCOc1ccccc1OCC1CNCCO1` (stereo not given), the “activity change, negative = cytotoxic” value is 6.55% (inactive).

`Oc1ccccc1-c1nnco1`: the “activity change, negative = cytotoxic” value is 11.6% (inactive).

As for `COc1ccccc1N1CCN(CC(O)COc2cc(OC)c(OC)c(OC)c2)CC1` (stereo not given), the “activity change, negative = cytotoxic” value is 8.21% (inactive).

On to `O=C(O)Cn1cnnn1`, for which the “activity change, negative = cytotoxic” value was 3.88% (inactive).

Turning to `CC(=O)N(c1onc(C)c1C)S(=O)(=O)c1ccc(N)cc1`, the “activity change, negative = cytotoxic” value is -9.51% (inactive).

Take `CCOC(=O)C(=O)c1csc(NC=O)n1`: the “activity change, negative = cytotoxic” value was 6.08% (inactive).

Consider `O=C(CS(=O)Cc1ccco1)NC/C=C\COc1cc(CN2CCCCC2)ccn1` (stereo not given), for which the “activity change, negative = cytotoxic” value is 2.07% (inactive).

`O=C(O)c1cn(C2CC2)c2cc(Cl)c(F)cc2c1=O`: the “activity change, negative = cytotoxic” value was 63.4% (inactive).

Regarding `Cn1c(=O)c2c(ncn2CC(=O)O)n(C)c1=O`, the “activity change, negative = cytotoxic” value is 5.05% (inactive).

As for `O=C(COCCOCCOCC(=O)Nc1c(I)cc(I)c(C(=O)O)c1I)Nc1c(I)cc(I)c(C(=O)O)c1I`, the “activity change, negative = cytotoxic” value was 20.9% (inactive).

Regarding `O=C(O)[C@H](O)[C@@H](O)[C@H](O[C@@H]1O[C@H](CO)[C@H](O)[C@H](O)[C@H]1O)[C@H](O)CO`, the “activity change, negative = cytotoxic” value was -7.01% (inactive).

For the molecule `c1ccc2occc2c1`, the “activity change, negative = cytotoxic” value is 13.7% [at 116 µM] (inactive).

As to `CCN1CCCC1CN` (stereo not given), the “activity change, negative = cytotoxic” value is -5.83% (inactive).

`O=C1c2ccccc2CCc2ccccc21`: the “activity change, negative = cytotoxic” value is -10.1% (inactive).

With `CC(C)C[C@H](NC(=O)CNC(=O)[C@H](Cc1ccc(O)cc1)NC(=O)[C@H](CO)NC(=O)[C@H](Cc1c[nH]c2ccccc12)NC(=O)[C@H](Cc1cnc[nH]1)NC(=O)[C@@H]1CCC(=O)N1)C(=O)N[C@@H](CCCN=C(N)N)C(=O)N1CCC[C@H]1C(=O)NCC(N)=O` (stereo in doubt), the “activity change, negative = cytotoxic” value was -6.05% (inactive).

Turning to `Cc1cc(=O)oc2cc(O[C@@H]3SC[C@@H](O)[C@H](O)[C@H]3O)ccc12`, the “activity change, negative = cytotoxic” value is 19.2% (inactive).

Consider `O=C(c1ccco1)N1CCNCC1`, for which the “activity change, negative = cytotoxic” value is 2.91% (inactive).

As for `CCCC(=O)Nc1ccc(O)c(C(C)=O)c1`, the “activity change, negative = cytotoxic” value is 9.33% (inactive).

Take `Cc1c(N)cccc1C(F)(F)F`: the “activity change, negative = cytotoxic” value was 12.4% (inactive).

As for `C[C@@H]1C[C@H]2[C@@H]3CCC4=CC(=O)C=C[C@]4(C)[C@@]3(F)[C@@H](O)C[C@]2(C)[C@@]1(O)C(=O)COC(=O)c1ccncc1`, the “activity change, negative = cytotoxic” value is 2.45% (inactive).

On to `OCc1cccnc1`, for which the “activity change, negative = cytotoxic” value is 17.4% (inactive).

`O=C(O)CCCC[P+](c1ccccc1)(c1ccccc1)c1ccccc1`: the “activity change, negative = cytotoxic” value is -3.76% (inactive).

With `CN(C)CCOC(c1ccccc1)c1ccc(Br)cc1` (stereo not given), the Potency is 21.9 µM (active).

On to `O=C(O)Cc1ccccc1Oc1ccc(Cl)cc1Cl`, for which the “activity change, negative = cytotoxic” value is 19.3% (inactive).

`O=C1CC(c2ccc(Cl)cc2)CC(=O)N1`: the “activity change, negative = cytotoxic” value is 18.6% (inactive).

`Nc1ncnc2c1ncn2Cc1c(F)cccc1Cl`: the “activity change, negative = cytotoxic” value is -9.42% (inactive).

As to `C[N+]1(CC2COC(c3ccccc3)(c3ccccc3)O2)CCCCC1` (stereo not given), the “activity change, negative = cytotoxic” value was -9.18% [at 19.7 µM] (inactive).

On to `CSc1ccc(/C=C2/C(C)=C(CC(=O)O)c3cc(F)ccc32)cc1`, for which the “activity change, negative = cytotoxic” value was 5.36% (inactive).
